The structures appear in SMILES notation. Among all 340,000 compounds or so, about 3,300 (0.97%) were called active. Not shown: some 9% with an inconclusive outcome. Calls follow the shape of the dose curve; as a rule, active = well fitted inhibition curve with a large enough effect; inconclusive = small, poorly fitted or top-dose-only effect, or effect the other way; inactive = flat fitted curve, though single readings scatter. The list shows a part of the results.
Potency is read from the fitted curve at half-maximal effect.

The nature of the experiment: qHTS Assay for Modulators of miRNAs and/or Inhibitors of miR-21. Also: nearly all actives have a fitted effect of over 55% in size. The following applies: HeLa miR-21-FLuc reporter, luciferase luminescence, 48 h; actives lower the signal. The method in brief: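 HeLa miR-21-FLuc reporter line, endogenous miR-21; 2000 cells/well in DMEM/10% FBS; compound titration up to ~40uM final, 48 h, 37 degree Celsius; luciferase detection reagent, 15 min lysis, CCD luminescence.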
(In general: qHTS replaces the single test concentration by a dilution series.)
In the case of `Cc1ccc(-c2cc(C(=O)Nc3cccnc3)[nH]n2)c(O)c1C`, the Potency is 2.93 µM (active).

As for `Cc1c(C(N)=O)sc2nc(-c3ccccc3)cn12`, the Potency is 11.7 µM (active).

On to `O/N=C/c1ccnc(SCc2ccccc2)n1`, for which the Potency was 10.4 µM (active).

Take `COCCC1CCCCN1C(=O)c1ccc2nc(Cc3ccccc3F)oc2c1` (configuration not stated): the Potency was 4.14 µM (active).

In the case of `Cc1cc(C)n(-c2cc(C(C)(C)C)nc3c(-c4ccccc4)cnn23)n1`, the Potency was 2.61 µM (active).

In the case of `Cc1csc(NC(=S)NC(=O)c2ccccc2)n1`, the Potency was 1.31 µM (active).

On to `CNC(=O)c1sc2nc(-c3ccc(OC)cc3)cn2c1C`, for which the Potency is 0.736 µM (active).

For `Nc1ccc2nc3c(=O)n(C4CCCCC4)c(=O)[nH]c3nc2c1`, the Potency was 14.7 µM (active).

For the molecule `Cc1cc(C)n2ncc(/C(N)=N/OC(=O)c3ccccc3F)c2n1`, the Potency was 1.85 µM (active).

Take `CCOC(=O)c1ccc(-c2ccc3c(c2)CCC3)nc1C`: the Potency was 1.85 µM (active).

For `O=C1/C(=C/c2ccco2)CCc2ccccc21`, the Potency was 18.5 µM (active).

Turning to `O=C(CCSc1ccccc1Cl)Nc1cccc([N+](=O)[O-])c1`, the Potency was 11.7 µM (active).

For `O=C(O)c1cccc(N/N=C/c2cccc3ccccc23)c1`, the Potency was 0.0826 µM (active).

Turning to `O=C(O)c1cc(N/N=C/c2ccc(OCc3ccccc3)cc2)ccc1Cl`, the Potency is 1.17 µM (active).

For the molecule `O=[N+]([O-])c1ccccc1/C=N/OCc1ccccc1`, the Potency is 14.7 µM (active).

In the case of `Cc1cccc2sc(NC(=O)C3CCCO3)nc12` (configuration not stated), the Potency was 13.1 µM (active).

For `CCOc1ccc(OCCn2nnc3ccccc3c2=O)cc1`, the Potency is 5.21 µM (active).

Turning to `CCOC(=O)c1sc(-c2ccc(OC)cc2)cc1N`, the Potency was 0.927 µM (active).

On to `CCOC(=O)c1ccc2ncc(-c3ccccc3)nc2c1`, for which the Potency is 1.85 µM (active).

Turning to `CC1CCCCN1c1nc(-c2ccc(C(C)(C)C)cc2)nc2ccccc12` (configuration not stated), the Potency was 0.585 µM (active).

Turning to `COc1cccc(COc2ccc3c(C)cc(=O)oc3c2)c1`, the Potency was 2.07 µM (active).

Take `O=C(Nc1ccc2c(c1)ncn2-c1ccccc1)c1ccco1`: the Potency was 2.33 µM (active).

As to `Fc1ccccc1Nc1nc2ccccc2n2nnnc12`, the Potency is 16.5 µM (active).

Turning to `COc1ccc2ccccc2c1/C=N/Nc1cccc(C(=O)O)c1`, the Potency is 6.56 µM (active).

On to `Cc1cc(C=C2C(=O)c3ccccc3C2=O)c(C)n1C`, for which the Potency is 18.5 µM (active).

As for `CCOC(=O)c1sc(-c2ccccc2)cc1N`, the Potency is 3.98 µM (active).

`CC(=O)N=C(N)Sc1nc2ccccc2[nH]1`: the Potency was 2.33 µM (active).

Regarding `CCCCN(C(=O)Cc1cccs1)c1nnc(-c2cccnc2)s1`, the Potency was 14.7 µM (active).

Take `Cc1ccc(-n2c(C)c(C)c3c(NCCCO)ncnc32)cc1`: the Potency is 7.36 µM (active).

Consider `NC(=O)c1cnn(-c2cc(Oc3ccccc3)ncn2)c1N`, for which the Potency is 2.07 µM (active).

For the molecule `O=C(COc1ccccc1[N+](=O)[O-])Nc1cccnc1`, the Potency was 8.26 µM (active).

`O=C(O)c1ccc(-c2nc(-c3ccc(Cl)cc3)cs2)cc1`: the Potency was 0.414 µM (active).

Turning to `COc1ccc(NC(=S)Nc2cc(C)ccn2)c(OC)c1`, the Potency is 1.65 µM (active).

For `Cc1ccc(N2C(=O)c3ccccc3NC2(C(=O)O)c2ccccc2)cc1Cl` (configuration not stated), the Potency is 2.93 µM (active).

As to `Cn1c(SCc2c(F)cccc2Cl)nnc1-c1cnccn1`, the Potency was 4.14 µM (active).

For the molecule `Cc1cc(C(=O)N/N=C/c2c(C)nn(-c3ccccc3)c2C)n[nH]1`, the Potency was 14.7 µM (active).

Turning to `O=C(COc1ccc(F)cc1Br)NCc1ccccn1`, the Potency is 14.7 µM (active).

With `C(=C\c1nc(-c2ccccc2)no1)/c1ccccc1`, the Potency is 1.04 µM (active).

Regarding `COCCn1c(SCc2nc3ccccc3s2)nc2ccccc21`, the Potency is 8.26 µM (active).

In the case of `CC(C)(C)c1nnc(NC(=O)c2ccc3c(c2)OCO3)s1`, the Potency is 1.47 µM (active).

For the molecule `Cc1cc(C(=O)Nc2ccccc2)oc(=O)c1`, the Potency is 6.56 µM (active).

For the molecule `CC(C)(C)c1ccc(/C=C/C(=O)N2CCOCC2)cc1`, the Potency was 6.56 µM (active).

Take `CC(=O)c1ccc(N/C=C\C(=O)c2ccc(C)cc2)cc1`: the Potency was 1.31 µM (active).

For `COc1cccc(/C=C2\CCC(C3CCCC3)C2=O)c1OC` (configuration not stated), the Potency is 4.14 µM (active).

In the case of `Nc1ccc2c(c1)sc1ccccc12`, the Potency is 6.56 µM (active).

Consider `Cc1occc1C(=O)NN=C1C2CC3CC(C2)CC1C3`, for which the Potency was 1.31 µM (active).

Consider `Cc1ccc(C(=O)Cc2cc3ccccc3oc2=O)c(C)c1`, for which the Potency was 2.07 µM (active).

`Cc1cc(-c2ccc(Br)cc2)n[nH]1`: the Potency is 13.1 µM (active).

For `COc1ccc2c(c1)Cc1sc(NC(C)=O)nc1-2`, the Potency is 0.631 µM (active).

Take `COC(=O)c1c(-c2cccnc2)csc1NC(=O)c1cc(C)on1`: the Potency was 2.07 µM (active).

Regarding `COc1ccc(CNC(=S)N/N=C(/C)c2ccccc2)cc1`, the Potency is 11.7 µM (active).

Take `O=c1[nH]c2ccccc2c2cn(-c3ccccc3)nc12`: the Potency was 4.65 µM (active).

Consider `CN1/C(=C\C(=O)c2cccc([N+](=O)[O-])c2)Sc2ccccc21`, for which the Potency is 0.329 µM (active).

Turning to `O=C(Nc1ncccc1Cl)c1cc2ccccc2o1`, the Potency is 0.656 µM (active).

Regarding `O=C(NNC(=S)Nc1ccc(Br)cc1Cl)c1ccco1`, the Potency is 3.29 µM (active).

Turning to `O=C(N/N=C/c1cccs1)c1c[nH]c2ccccc12`, the Potency was 7.36 µM (active).

On to `Cc1c(N=Nc2ccc(N(C)C)cc2)c(=O)n(-c2ccccc2)n1C`, for which the Potency is 5.21 µM (active).

For `Cc1cc(N)ccc1N=Nc1c(C)n(C)n(-c2ccccc2)c1=O`, the Potency is 14.7 µM (active).

For `Cc1ccc(/C=N/NC(=S)NC2CCCCC2)o1`, the Potency is 5.21 µM (active).

In the case of `O=C(c1ccco1)N1CCc2ccccc21`, the Potency was 5.85 µM (active).

Take `O=C1NC(c2ccccc2Cl)=N/C1=C/c1ccco1`: the Potency is 10.4 µM (active).

Regarding `COc1ccc(-c2csc(N3C(=O)CNC3=S)n2)cc1`, the Potency is 0.0585 µM (active).

On to `O=C(Nc1cc2c(cc1Br)OCCCO2)c1ccccc1`, for which the Potency was 2.33 µM (active).

For `Clc1ccc(-c2nc(-c3cnccn3)no2)cc1`, the Potency is 0.521 µM (active).

Turning to `CC1CCc2c(sc(/N=C/N(C)C)c2C#N)C1` (configuration not stated), the Potency is 7.36 µM (active).

Regarding `C/C(CCc1ccc2c(c1)OCO2)=N\NC(=O)c1ccccc1`, the Potency is 13.1 µM (active).

Take `CN(C(=O)c1cc(-c2ccc3c(c2)OCO3)on1)c1ccccc1`: the Potency is 2.61 µM (active).

`COc1ccc(NC(=O)C2CCCN(c3ncccn3)C2)cc1` (configuration not stated): the Potency was 8.26 µM (active).

As for `CCOc1cc(/C=C2\N=C3CCCCCN3C2=O)ccc1O`, the Potency was 14.7 µM (active).

With `C/C(=N\NC(=O)c1ccccc1)c1ccc(N2CCCCC2)cc1`, the Potency was 6.56 µM (active).

Consider `CCn1c(O)c(N=Nc2ccc3ccccc3n2)c2ccccc21`, for which the Potency is 1.04 µM (active).

As to `COc1ccc(NC(=O)CSc2ccccc2)c([N+](=O)[O-])c1`, the Potency is 7.36 µM (active).

As to `Cc1ccccc1OCC1Cc2c(nc(N)c(C#N)c2N)O1` (configuration not stated), the Potency was 14.7 µM (active).

`CCC(=O)Nc1ccc(-c2csc(C)n2)cc1`: the Potency was 7.36 µM (active).

`Cc1sc(NC(=O)c2ccccc2F)c(CN2CCCCC2C)c1C` (configuration not stated): the Potency was 2.07 µM (active).

On to `CCOC(=O)c1c(-c2ccccc2)cn2c(C)cc(C)nc12`, for which the Potency is 5.85 µM (active).

For `O=C(COc1ccc2c(c1)OCO2)Nc1cccc(F)c1`, the Potency is 8.26 µM (active).

As for `O=C(NCC1CCCO1)c1cc(-c2ccccc2)on1` (configuration not stated), the Potency is 7.36 µM (active).

Turning to `Cc1ccc(C2=NN(S(C)(=O)=O)C(c3ccc4c(c3)OCO4)C2)cc1` (configuration not stated), the Potency is 0.521 µM (active).

With `COC(=O)c1ccc(CSC2=NCCS2)cc1`, the Potency was 4.65 µM (active).

On to `COc1ccccc1NC(=O)COc1ccc(CO)cc1Cl`, for which the Potency is 5.85 µM (active).

For the molecule `CCOC(=O)CCSc1nc(C)c2cc(OC)ccc2n1`, the Potency is 8.26 µM (active).

As for `C=CCSc1nnc(-c2ccc([N+](=O)[O-])cc2)o1`, the Potency is 6.56 µM (active).

As for `COc1ccc2nc(-c3ccccc3)cc(OC)c2c1`, the Potency was 14.7 µM (active).

With `Nc1cc([N+](=O)[O-])cc2oc(-c3ccccc3)cc12`, the Potency is 14.7 µM (active).

Turning to `COc1ccc(CNC(=O)CN2C(=O)CC(c3ccc(C)c(C)c3)=Nc3ccccc32)cc1`, the Potency is 11.7 µM (active).

`COc1ccc(CNc2ncccc2[N+](=O)[O-])cc1`: the Potency was 18.5 µM (active).

Turning to `Cc1nnc(SCc2ccccc2Cl)c2cc3occc3n12`, the Potency is 11.7 µM (active).

Take `O=[N+]([O-])c1cccnc1NCCc1ccccc1`: the Potency is 5.21 µM (active).

Take `Clc1ccc(-c2nc3ccncc3[nH]2)cc1`: the Potency was 7.36 µM (active).

For `COc1ccccc1Nc1ccc(Nc2ccccc2OC)nn1`, the Potency is 7.36 µM (active).

Regarding `O=C(Nc1cccnc1Cl)c1cc(-c2ccccc2O)on1`, the Potency is 2.61 µM (active).

`COc1ccc(-c2nc(-c3cccc(C)c3)no2)cc1OC`: the Potency is 2.93 µM (active).

As for `CCn1c(SCc2ccccc2Cl)nc2ccccc21`, the Potency is 13.1 µM (active).

For `COC1=C/C(=C/c2c(O)c(C#N)c3ccccn23)C=CC1=O`, the Potency was 11.7 µM (active).

With `CSc1ccc(/C=N/NC(=O)c2cccs2)cc1`, the Potency is 1.31 µM (active).

As to `Fc1ccc(-c2nnc(Cc3ccc(Cl)cc3)o2)cc1`, the Potency was 10.4 µM (active).

As to `COc1ccc2cc(-c3ccccc3)ncc2c1`, the Potency was 0.369 µM (active).

With `O=[N+]([O-])c1cccnc1NCCc1c[nH]c2ccccc12`, the Potency was 4.14 µM (active).

Turning to `COc1cccc(-c2cc(C(=O)N3C(C)CCCC3C)no2)c1` (configuration not stated), the Potency is 3.29 µM (active).

For `COc1ccc(NC(=O)c2coc3ccccc23)cc1OC`, the Potency was 9.27 µM (active).

As for `CC(=O)N1N=C(c2ccc(C)cc2)CC1c1ccc2c(c1)OCO2` (configuration not stated), the Potency is 7.36 µM (active).

Source of the values: PubChem BioAssay AID2289 (National Center for Advancing Translational Sciences (NCATS), 2010).
